Reference: PubChem BioAssay AID751 (NMMLSC, 2007)
The whole screen tested about 24,000 compounds, of which about 40 (0.2%) were called active. This is one part of a sample in which actives are shown more often than they occur.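 The calls were made as follows: active = inhibition of disassembly above about 33% (limit read from the data); inconclusive = likely self-fluorescent, control bead median signal at least 40; inactive = the rest.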

system: 26S proteasome (yeast, GFP-tagged, ATP-dependent disassembly); experiment: blockers of yeast 26S proteasome breakdown – biochemical, bead-based flow cytometry, GFP-tagged proteasome, primary screen (AID 751); conditions: anti-FLAG beads, active compounds read high, concentration not given here;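 also: plate controls were ATP control with full disassembly for no effect and ATP-gamma-S intact proteasomes for full effect; higher percent means more bead fluorescence retained so stronger block of disassembly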

Inhibition of disassembly, inactive:
COc1ccc(C2C3=C(OC(C)=O)c4ccccc4C3=Nc3c2c(=O)n(C)c(=O)n3C)cc1 (stereo not drawn) -0.28%
CCCN(CCC)CCNC(=O)c1cc2c(C)nc3ccccc3c2o1 5.25%
CC12CN3CC(C)(CN(C1)C3c1ccc(Cl)cc1Cl)C2=O (stereo not drawn) 1.12%
Cc1cc(C)c(C)c(S(=O)(=O)Nc2ccc(O)cc2)c1C 0.6%
O=C(CN1CCN(c2ccccc2F)CC1)c1ccc2c(c1)OCO2 -0.87%
COc1ccc(CCNC(=O)c2ccc3c(c2)NC(=O)C(N2CCOCC2)S3)cc1OC (stereo not drawn) 7.35%
CC(C)CNS(=O)(=O)c1ccc(OCC(=O)Nc2ccc3c(c2)OCO3)c(Cl)c1 0.65%
CCOc1cc(S(=O)(=O)NCc2ccc3c(c2)OCO3)ccc1F -0.11%
Cc1ccc(C(c2sc3nc(C)nn3c2O)N2CCN(c3ccc(F)cc3)CC2)cc1 (stereo not drawn) -0.24%
CN1C(=O)c2ccccc2C(C(=O)NCCCN2CCCC2)C1c1c[nH]c2ccccc12 (stereo not drawn) 1.77%
Cc1cc(Nc2ccc(Br)cc2F)n2ncnc2n1 -4.6%
CC1CCCN(C(=O)c2ccc3c(c2)C(=O)N(CCC2=CCCCC2)C3=O)C1 (stereo not drawn) -0.2%
CCS(=O)(=O)N1CCC(C(=O)N2CCN(c3ccccc3)CC2)CC1 0.05%
COC(=O)c1ccccc1NC(=O)c1cncc(Br)c1 1.29%
CCCCN(CC)C(=O)CN(C)S(=O)(=O)c1cccc2nsnc12 -0.83%
CC(=O)Nc1ccc(NS(=O)(=O)c2cc(C)sc2C)cc1 1.22%
O=C(NCCCN1CCN(Cc2ccccc2)CC1)C1CCN(S(=O)(=O)N2CCCC2)CC1 -1.86%
Cc1nc2sc(C(c3ccco3)N3CCC4(CC3)OCCO4)c(O)n2n1 (stereo not drawn) -1.33%
Cc1c(C(=O)N2CC(C)OC(C)C2)sc2nc(-c3ccccc3)cn12 (stereo not drawn) 0.65%
COc1ccccc1-c1nc(C(F)(F)F)c(OC)o1 -0.84%
O=C1c2cccnc2C(=O)N1Cc1cccs1 -1.73%
O=C(c1cc(-c2ccccc2O)on1)N1CCCC1 3.8%
CCC1Oc2ccc(Cl)cc2N(CC(=O)O)C1=O (stereo not drawn) -0.77%
O=C(CN1C(=O)C2C3C=CC(C3)C2C1=O)NCCc1ccccc1Cl (stereo not drawn) -3.34%
COc1ccc(OC)c(NC(=O)CC(Cc2ccccc2OC)C(=O)O)c1 (stereo not drawn) -1.04%
O=C(CN1CCN(c2ncc(C(F)(F)F)cc2Cl)CC1)Nc1ccc2c(c1)OCO2 2.15%
CCOC(=O)C1CCCN(C(=O)Cn2ncc3c(=O)oc4ccc(C)cc4c32)C1 (stereo not drawn) -1.55%
CCn1cc(C(=O)NC2CCCCCC2)c(=O)c2cc(S(=O)(=O)N3CCCCC3)ccc21 -0.53%
CCN(CC)C(=O)N1CCN(C(=O)c2ccc(C)cn2)CC1 0.26%
O=S(=O)(NCc1ccccc1Cl)c1cnc[nH]1 1.99%
Cc1ccc(-n2ncc3c(=O)[nH]cnc32)c(C)c1 -2.48%
Cc1ccc(C2CC(c3cccc(Br)c3)n3nc(N)nc3N2)cc1 (stereo not drawn) 0.65%
CN(Cc1ccccc1)C(=O)CCNC(=O)Cn1cnc2ccccc2c1=O -0.53%
CN(C)S(=O)(=O)c1cccc(C(=O)Nc2cccnc2)c1 0.3%
COc1cccc(-n2c(Cc3cc(=O)[nH]c(=O)[nH]3)nnc2SCC(=O)Nc2ccccc2)c1 -1.55%
CCCn1nnc2sc3c(c2c1=O)CCC(C)C3 (stereo not drawn) -0.93%
CCN(CC)CCNC(=O)C1c2ccccc2C(=O)N(C)C1c1cn(C)c2ccccc12 (stereo not drawn) -2.19%
COc1ccc(C2C(C(=O)Nc3ccccc3OC)=C(C)Nc3nnnn32)c(OC)c1 (stereo not drawn) -0.27%
CC(=O)NC1CC2CCCC(C1)N2CC(=O)Nc1ccccc1 (stereo not drawn) -0.95%
CCn1ncc(C2=NOC(C(=O)Nc3ccccc3C(=O)OC)C2)c1C (stereo not drawn) 0.71%
O=C(Cn1nnc(-c2ccc(CN3CCOCC3)cc2)n1)NC1CCCCC1 0.56%
COC(=O)c1oc2ccc(Br)cc2c1NC(C)=O 0.425%
Cc1noc(C)c1S(=O)(=O)Nc1ccc(C(=O)O)cc1 1.24%
Cc1nc2ncnn2c(C)c1CCC(=O)N1CCN(C(=O)c2ccco2)CC1 -0.22%
CC(C)C1N=C2c3ccccc3N=C(SCC(=O)c3ccc(O)c(O)c3)N2C1=O (stereo not drawn) -7.17%
COc1ccccc1C(=O)NCCn1cc(SCC(=O)NCc2ccco2)c2ccccc21 0.52%
COc1ccc(CCNC(=O)c2cc(-c3ccc4c(c3)OCO4)on2)cc1OC -0.34%
Cn1c(COc2ccc(Cl)cc2)nc2ccccc2c1=O -1.78%
CCOC(=O)N1CCN(C(=O)c2n[nH]c(=O)c3ccccc23)CC1 -0.81%
CCc1nnc(NC(=O)CCC(=O)O)s1 -0.71%
COc1ccc(N2C(=O)C3CCCN3C2c2cc(OC)c(OC)cc2OC)cc1 (stereo not drawn) 1.25%
CN(CC(=O)NC1CCCCC1)S(=O)(=O)c1cccc2cccnc12 -0.29%
O=C(CSc1nc2[nH]ncc2c(=O)n1-c1ccccc1)N1CCCc2ccccc21 3.12%
Cc1cc(Nc2cccc(C)c2C)n2ncnc2n1 1.4%
NS(=O)(=O)c1cc2c(cc1Cl)NC(C(Cl)Cl)NS2(=O)=O (stereo not drawn) -0.98%
Brc1cnc(N2CCCC2)nc1N1CCCCC1 -0.98%
Cc1cccc(NC(=O)CSc2nnc(NC(=O)CN3CCOCC3)s2)c1 0.22%
Cc1cc(=O)n2nc(N3CCCC(C(=O)NCCC4=CCCCC4)C3)sc2n1 (stereo not drawn) -1.75%
